In PubChem BioAssay (EPA / NIEHS) one finds AC50 and outcome data, which are given here for 17 molecules.

Test [1] in a line: ACEA_ER_80hr: ACEA Biosciences xCELLigence Real-Time Cell Analysis on Estrogen Receptor Agonism for Proliferation (AID 2282667; active means hit-call score of the fitted dose curve at least 0.9, where 1 is the maximum). The following applies: T47D proliferation, impedance (xCELLigence), 80 h. The procedure, abridged: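 Impedance readout (RT-CES) of T47D proliferation at 80 h post-dose; gain of signal vs DMSO baseline. Compounds: 8 conc, 1:4 serial, top 100 uM final, ≤0.5% DMSO; biological duplicate.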

Test [2] can be described thus: ATG_CRE_CIS: Attagene CIS-FACTORIAL HepG2 Assay for human cAMP Responsive Element (CRE) binding protein 3 (AID 2282926). As to conditions: HepG2 CRE cis-reporter, Attagene multiplexed mRNA; actives raise or lower the signal. The gist of the method:
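Readout: fluorescently labelled reporter transcripts resolved by capillary electrophoresis after RT-PCR, taken 24 h post-dosing in transfected HepG2. Endogenous transcription factor activity drives each cis-element reporter; gain or loss of signal fitted relative to DMSO control.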

The target of test [3] is CCAAT/enhancer-binding protein beta (Homo sapiens) (UniProt P17676). The test is described as follows: ATG_C_EBP_CIS: Attagene CIS-FACTORIAL HepG2 Assay for human CCAAT/Enhancer Binding Protein (C/EBP) beta (AID 2282927). As to conditions: HepG2 Attagene cis-factorial transcription factor reporter; actives raise or lower the signal. The procedure, abridged: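 RT-PCR/capillary electrophoresis fluorescence of reporter mRNA, 24 h post-dose, in HepG2 cells carrying transfected cis-promoter reporter units. Bidirectional curve fitting against DMSO baseline captures gain or loss of signal.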

Test [4] is described as follows: ATG_CMV_CIS: Attagene CIS-FACTORIAL HepG2 Assay for human CMV (Internal Marker) (AID 2282928).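 Further: endpoint acts as a background internal control marker rather than a target.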 As to conditions: HepG2 CMV promoter reporter, transcription factor profiling; actives raise or lower the signal. The gist of the method: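 24 h chemical treatment, HepG2 with transient multi-reporter transfection; RNA → oligo(dT) RT → PCR → 6-FAM extension → HpaI digest → CE fluorescence. Bidirectional fit, DMSO negative control.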

Test [5] in a line: ATG_DR4_LXR_CIS: Attagene CIS-FACTORIAL HepG2 Assay for human Liver X Receptor (LXR), DR4 submotif (AID 2282929). As to conditions: HepG2 Attagene DR4 cis-reporter, mRNA transcription; actives raise or lower the signal. The procedure, abridged:
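Cells were transfected with multiple reporter transcription units, exposed to chemicals for 24 hours, then lysed for RNA. Reporter mRNA induction was measured by RT-PCR with capillary electrophoresis detection and fitted in both directions relative to DMSO.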

Test [6] addresses Aryl hydrocarbon receptor (Homo sapiens) (UniProt P35869). The test can be described thus: ATG_Ahr_CIS: Attagene CIS-FACTORIAL HepG2 Assay for human Aryl Hydrocarbon Receptor (Ahr) (AID 2282930). As to conditions: HepG2 AhR cis-factorial reporter transcription; actives raise or lower the signal. The gist of the method:
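HepG2 cells transiently transfected with cis-element-driven multiplexed reporter transcription units; endogenous transcription factor activity measured as reporter mRNA 24 h after dosing. RT-PCR, 6-FAM labelling, HpaI digestion, capillary electrophoresis; bidirectional fitting versus DMSO baseline.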

Test [7] in a line: ATG_AP_1_CIS: Attagene CIS-FACTORIAL HepG2 Assay for human Activator Protein 1 (AP-1) (AID 2282931). The following applies: HepG2 Attagene cis-factorial AP-1 reporter mRNA; actives raise or lower the signal. The gist of the method:
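Endogenous transcription-factor activity in human HepG2 liver cells is read through a cis-promoter reporter transcript, sampled 24 h after dosing. Detection uses RT-PCR with capillary electrophoresis; values come from bidirectional fitting relative to DMSO.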

Test [8] in a line: ATG_AP_2_CIS: Attagene CIS-FACTORIAL HepG2 Assay for human Activator Protein 2 (AP-2) (AID 2282932). As to conditions: HepG2 AP-2 cis-reporter, Attagene transcription factor profiling; actives raise or lower the signal. The gist of the method:
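Cells (HepG2) transfected with promoter-driven reporter constructs, treated 24 h. Total RNA reverse-transcribed, reporter cDNA PCR-amplified, FAM-labelled by primer extension, digested, resolved by capillary electrophoresis. Activity fitted both directions versus DMSO.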

A short description of test [9]: ATG_BRE_CIS: Attagene CIS-FACTORIAL HepG2 Assay for human Bone Morphogenetic Protein (BMP) Response Element (BRE) (AID 2282933). As to conditions: HepG2 BMP response element reporter, Attagene transcription factor profiling; actives raise or lower the signal. The procedure, abridged: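 Fluorescence-labelled reporter cDNA fragments, separated by capillary electrophoresis, gave the signal for this component of a 52-readout multiplex. HepG2 cells were transfected, exposed to chemicals for 24 h, and compared with DMSO using bidirectional fitting.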

Test [10] has as its target Retinoic acid receptor alpha (Homo sapiens) (UniProt P10276). The test can be described thus: ATG_DR5_RAR_CIS: Attagene CIS-FACTORIAL HepG2 Assay for human Retinoic Acid Receptor Alpha (RARE), DR5 submotif (AID 2282934). The following applies: HepG2 Attagene cis-factorial RARE DR5 reporter, mRNA; actives raise or lower the signal. The procedure, abridged:
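HepG2 cells transiently transfected with multiplexed reporter units under cis (DR5 RARE) promoters, so endogenous transcription factor activity is measured. After 24 h compound exposure, reporter mRNA is quantified by RT-PCR with fluorescent labelling and capillary electrophoresis; bidirectional fitting versus DMSO.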

Each structure is given as a SMILES string. Where “and” joins values, the source holds several entries; their conditions need not be identical. Equal entries are not always repeated. Results filed as inconclusive are left out. More than one record can exist for a structure, and the calls need not agree. Calls of active or inactive are those of the source. How the source made its calls, unless noted: active means hit-call score of the fitted dose curve at least 0.9, where 1 is the maximum; inactive means score below 0.9.

Sequence of CCAAT/enhancer-binding protein beta (Homo sapiens) (P17676 whole entry, looked up): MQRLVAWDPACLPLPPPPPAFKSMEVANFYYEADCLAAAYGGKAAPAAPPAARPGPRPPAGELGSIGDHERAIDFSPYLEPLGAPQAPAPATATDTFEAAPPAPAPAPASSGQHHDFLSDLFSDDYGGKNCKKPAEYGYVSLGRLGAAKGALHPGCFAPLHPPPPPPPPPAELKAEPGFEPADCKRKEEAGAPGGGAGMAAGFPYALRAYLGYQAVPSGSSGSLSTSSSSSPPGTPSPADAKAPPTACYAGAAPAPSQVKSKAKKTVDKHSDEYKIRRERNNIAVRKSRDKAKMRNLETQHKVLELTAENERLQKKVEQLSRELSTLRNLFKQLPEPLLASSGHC
Sequence of Retinoic acid receptor alpha (Homo sapiens) (P10276 whole entry, looked up): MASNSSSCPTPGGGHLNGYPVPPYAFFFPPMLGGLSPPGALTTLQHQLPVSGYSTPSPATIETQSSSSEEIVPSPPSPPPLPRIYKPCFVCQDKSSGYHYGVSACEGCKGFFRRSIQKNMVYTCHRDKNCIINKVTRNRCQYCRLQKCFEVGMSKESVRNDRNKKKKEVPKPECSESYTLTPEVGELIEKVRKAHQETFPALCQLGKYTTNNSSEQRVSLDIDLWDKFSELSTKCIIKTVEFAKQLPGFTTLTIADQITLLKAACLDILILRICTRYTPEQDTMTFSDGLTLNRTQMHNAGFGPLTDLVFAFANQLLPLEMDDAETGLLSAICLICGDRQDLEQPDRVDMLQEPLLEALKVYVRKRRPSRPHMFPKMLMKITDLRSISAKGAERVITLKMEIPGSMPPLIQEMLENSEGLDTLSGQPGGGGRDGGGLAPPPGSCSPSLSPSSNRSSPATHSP
Sequence of Aryl hydrocarbon receptor (Homo sapiens) (P35869 whole entry, looked up): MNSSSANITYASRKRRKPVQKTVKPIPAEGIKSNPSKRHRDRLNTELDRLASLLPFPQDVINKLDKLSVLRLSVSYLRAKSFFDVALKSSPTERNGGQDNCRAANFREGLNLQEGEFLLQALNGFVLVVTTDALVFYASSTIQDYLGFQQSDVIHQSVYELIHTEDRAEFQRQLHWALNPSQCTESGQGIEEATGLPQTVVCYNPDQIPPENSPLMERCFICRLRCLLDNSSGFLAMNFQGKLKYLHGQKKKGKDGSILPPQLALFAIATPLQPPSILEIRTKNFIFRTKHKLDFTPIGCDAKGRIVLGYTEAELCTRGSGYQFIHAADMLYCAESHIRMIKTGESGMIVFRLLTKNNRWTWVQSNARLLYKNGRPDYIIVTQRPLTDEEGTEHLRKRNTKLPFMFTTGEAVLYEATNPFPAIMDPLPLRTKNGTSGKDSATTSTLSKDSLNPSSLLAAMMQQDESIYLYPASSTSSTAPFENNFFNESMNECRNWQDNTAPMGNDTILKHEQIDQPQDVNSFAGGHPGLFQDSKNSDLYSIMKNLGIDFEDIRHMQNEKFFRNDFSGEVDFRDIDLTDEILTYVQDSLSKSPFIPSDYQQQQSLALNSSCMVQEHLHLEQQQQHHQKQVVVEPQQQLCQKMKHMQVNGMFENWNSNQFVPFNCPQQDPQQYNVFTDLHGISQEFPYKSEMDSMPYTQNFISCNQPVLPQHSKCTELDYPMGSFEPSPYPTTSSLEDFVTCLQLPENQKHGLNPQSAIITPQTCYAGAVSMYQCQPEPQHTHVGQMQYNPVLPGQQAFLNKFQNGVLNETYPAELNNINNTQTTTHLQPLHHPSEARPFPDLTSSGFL

Turning to `O=C(OCCOCCOCCOC(=O)c1ccccc1)c1ccccc1`, in [1], the AC50 (commonly the concentration at which the activity in the assay is half-maximal) is 10.8 µM (active). Moreover, the molecule was classed as inactive in test [2], in [3], in test [4], in test [5], in test [6] and in test [7]. Also, the outcome in [8], in [9] and in [10] was inactive.

Consider `OCCCC(F)(F)C(F)(F)C(F)(F)C(F)(F)C(F)(F)C(F)(F)C(F)(F)F`, for which the outcome in test [1], in test [2], in test [3], in test [4], in [5] and in test [6] was inactive. The outcome in test [8], in test [9] and in test [10] was inactive. The AC50 is 51.4 µM (active) in [2], 35.6 µM (active) in test [5] and 75.5 µM (active) in test [8].

As to `O=S(=O)(O)C(F)(F)C(F)(F)C(F)(F)C(F)(F)C(F)(F)C(F)(F)C(F)(F)F`, the molecule was classed as inactive in test [1], in [2], in test [4], in test [5], in test [6] and in test [7]. In addition, the call in test [8], in test [9] and in test [10] was inactive. Further, the AC50 was 70.3 µM (active) and 50 µM (active) in [3]; 29.7 µM (active) in test [5]; 100 µM (active) in test [7]; 100 µM (active) in [9].

Consider `O=C(O)C(F)(OC(F)(F)C(F)(OC(F)(F)C(F)(OC(F)(F)C(F)(F)C(F)(F)F)C(F)(F)F)C(F)(F)F)C(F)(F)F` (stereo not given), for which the call in test [1], in test [2], in test [3], in [4], in [5] and in test [6] was inactive. The outcome in [8], in test [9] and in [10] was inactive.

Turning to `FC(F)(Br)C(F)(F)C(F)(F)C(F)(F)C(F)(F)C(F)(F)Br`, in test [1], the AC50 is 42.7 µM (active). Also, the call in test [2], in [3], in test [4], in test [5], in test [6] and in test [7] was inactive. The call in test [8], in test [9] and in [10] was inactive.

Regarding `CC(C)(C)c1ccc(OC2CCCCC2O)cc1` (stereo not given), the molecule was classed as inactive in test [1], in test [2], in test [3], in [5], in [6] and in test [8]. Besides, the outcome in test [10] was inactive. The values for the AC50 in [4], in [7] and in test [9] were 48.8 µM (active), 24.5 µM (active) and 42.4 µM (active), respectively.

For `OC[C@@H](O)[C@@H](O)[C@H](O)[C@@H](O)CO`, the call in [1], in test [2], in test [3], in [4], in [5] and in test [6] was inactive. The outcome in [8], in test [9] and in [10] was inactive.

With `OCCCC(F)(F)C(F)(F)C(F)(F)F`, the outcome in test [1], in test [2], in test [3], in test [4], in [5] and in [6] was inactive. Besides, the molecule was classed as inactive in test [8], in [9] and in test [10].

In the case of `CCCCCCC(C)OC(=O)CCCCC(=O)OC(C)CCCCCC` (stereo not given), the molecule was called inactive in [1], in [2], in [3], in [4], in test [5] and in [6]. Besides, the molecule was classed as inactive in [7], in test [8], in test [9] and in [10].

`CCC(=O)OCCc1ccccc1`: the outcome in test [1], in [2], in test [3], in test [4], in [5] and in test [6] was inactive. The molecule was classed as inactive in [7], in test [8], in test [9] and in test [10].

As for `Cc1cccc(N(C)C)c1`, the outcome in [1], in test [2], in test [3], in test [4], in test [5] and in test [6] was inactive. Moreover, the outcome in test [7], in test [8], in [9] and in test [10] was inactive.

As to `O=P(O)(O)OCCC(F)(F)C(F)(F)C(F)(F)C(F)(F)C(F)(F)C(F)(F)F`, the molecule was called inactive in test [1], in test [2], in test [3], in [4], in [5] and in [6]. For the same molecule, the molecule was called inactive in test [8], in test [9] and in test [10].

On to `O=C(O)C(F)(OC(F)(F)C(F)(OC(F)(F)C(F)(F)C(F)(F)F)C(F)(F)F)C(F)(F)F` (stereo not given), for which the molecule was classed as inactive in [1], in test [2], in [3], in test [4], in test [5] and in test [6]. The molecule was classed as inactive in test [7], in test [8], in test [9] and in [10].

As for `CC(=O)Nc1ccc(N=Nc2cc(C)ccc2O)cc1`, the molecule was classed as inactive in [1], in test [2], in test [3], in test [4], in [5] and in test [7]. Moreover, the molecule was called inactive in test [8], in [9] and in [10]. For the same molecule, the AC50 in test [6] is 17.7 µM (active).

With `FC(F)(I)C(F)(F)C(F)(F)C(F)(F)I`, in test [1], the AC50 was 0.312 µM (active). The result in test [2], in [3], in [4], in test [5], in test [6] and in [7] was inactive. The call in test [8], in test [9] and in test [10] was inactive.

Regarding `CC(C)OC(=O)c1ccccc1C(=O)OC(C)C`, the outcome in test [1], in test [2], in test [3], in test [4], in [5] and in test [6] was inactive. Further, the molecule was classed as inactive in [7], in [8], in test [9] and in test [10].

As for `CC(C)(C)C(=O)CC(=O)C(F)(F)C(F)(F)C(F)(F)F`, the outcome in [1], in test [2], in test [3], in [4], in test [5] and in [6] was inactive. Moreover, the molecule was classed as inactive in [8], in test [9] and in [10].
